# Assay outcomes from PubChem BioAssay.
# ALOX12 inh = Primary qHTS assay for inhibitors of human arachidonate 12S-lipoxygenase (ALOX12): Round 2; Polyunsaturated fatty acid lipoxygenase ALOX12 (Homo sapiens), P18054; purified 12hLO, xylenol orange hydroperoxide absorbance; Potency, µM (top dose mostly 108 µM), most hits filed as inhibitors; 580,000 compounds, 1.1% hits
# Target sequence (P18054 whole entry, looked up): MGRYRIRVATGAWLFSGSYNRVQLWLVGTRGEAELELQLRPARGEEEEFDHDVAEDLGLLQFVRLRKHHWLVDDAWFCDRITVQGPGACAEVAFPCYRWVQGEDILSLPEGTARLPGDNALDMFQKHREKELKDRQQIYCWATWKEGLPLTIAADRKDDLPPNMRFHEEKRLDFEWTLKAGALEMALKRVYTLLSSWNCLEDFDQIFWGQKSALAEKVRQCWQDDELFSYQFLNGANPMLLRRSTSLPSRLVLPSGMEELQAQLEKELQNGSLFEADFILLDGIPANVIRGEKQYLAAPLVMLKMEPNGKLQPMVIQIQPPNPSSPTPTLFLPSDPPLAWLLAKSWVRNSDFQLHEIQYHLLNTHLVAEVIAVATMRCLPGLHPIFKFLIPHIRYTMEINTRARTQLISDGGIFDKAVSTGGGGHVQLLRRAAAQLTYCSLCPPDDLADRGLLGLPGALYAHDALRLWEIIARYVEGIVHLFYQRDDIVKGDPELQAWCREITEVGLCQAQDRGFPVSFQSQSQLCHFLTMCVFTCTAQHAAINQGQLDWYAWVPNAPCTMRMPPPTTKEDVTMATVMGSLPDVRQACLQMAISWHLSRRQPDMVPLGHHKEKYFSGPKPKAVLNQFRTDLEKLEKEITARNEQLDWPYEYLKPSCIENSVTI
#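 Purified human 12hLO (150 nM final) in 25 mM Hepes, 0.01% Triton X-100, pH 7.0 was preincubated 15 min at room temperature with compound. Then 40 uM arachidonic acid was added, 30 min. Hydroperoxide was read by Fe-XO absorbance ratio 573/405 nm.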
# PLK1 PBD block = qHTS for Inhibitors of PLK1-PDB (polo-like kinase 1 - polo-box domain): Primary Screen | Serine/threonine-protein kinase PLK1 (Homo sapiens), P53350 | Plk1 PBD binding of FITC phosphopeptide, fluorescence polarization | Potency, µM, most hits filed as inhibitors | 360,000 compounds, 2.8% hits | AID 720504, 2013; also: series mostly up to about 57 µM; nearly all actives have a fitted effect of over 65% in size
# JMJD2A Tudor inh = qHTS Assay for Inhibitors of JMJD2A-Tudor Domain; Lysine-specific demethylase 4A (Homo sapiens), O75164; AlphaScreen JMJD2A-Tudor / H3K4me3 peptide binding; Potency, µM (doses to about 114 µM), usual class: inhibitors; 390,000 compounds, 4.4% hits; also: nearly all actives have a fitted effect of over 50% in size
# HP1b chromo inh = HTS for Inhibitors of HP1-beta Chromodomain Interactions with Methylated Histone Tails; Chromobox protein homolog 1 (Homo sapiens), P83916; AlphaScreen HP1-beta / biotin-H3K9me3 peptide binding; Potency, µM (top dose mostly 114 µM), actives largely listed as inhibitors; 390,000 compounds, 0.56% hits; AID 540317, 2011; also: nearly all actives have a fitted effect of over 70% in size
#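 Compound inhibition of the preformed complex between 50 nM HP1-beta and 50 nM biotinylated H3K9me3 peptide was read by AlphaScreen. Buffer was PBS pH 7.4 with 0.01% Tween-20. Incubations ran 30 min at room temperature, with 10 ug/mL donor/acceptor beads.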
# G9a inh = qHTS Assay for Inhibitors of Histone Lysine Methyltransferase G9a; Histone-lysine N-methyltransferase EHMT2 (Homo sapiens), Q96KQ7; Potency, µM (series often up to 102 µM), usual class: inhibitors; G9a H3K9 monomethylation, AlphaScreen, 2 h; 350,000 compounds, 8.8% hits; also: nearly all actives have a fitted effect of over 75% in size
#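 AlphaScreen detection with an anti-monomethyl H3K9 antibody quantified product after a 2 h room-temperature reaction containing 500 nM biotinylated H3K9 peptide, 20 µM SAM and 20 nM enzyme, which had been preincubated 15 min with compound.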
# BAZ2B block = qHTS Assay for Inhibitors of BAZ2B; AlphaScreen BAZ2B-H3K14Ac peptide displacement; Potency, µM (doses to about 114 µM), actives largely listed as inhibitors; 360,000 compounds, 4.4% hits; also: nearly all actives have a fitted effect of over 60% in size
#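 AlphaScreen luminescence quantifies BAZ2B engagement of H3K14Ac peptide; the protein and biotinylated peptide are both at 50 nM final, buffer PBS pH 7.4 with 0.01% Tween-20, all steps at room temperature.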
# Numbers stand for hits; i = inactive; ? = inconclusive; nt = not tested or not shown; [ ] = another dose, or the depositor's remark. Shown are actives, neighbours in structure and some others; about 9% of the full set was active somewhere. Calls follow the shape of the dose curve; as a rule, active = well fitted curve in the direction sought with a large enough effect; inconclusive = small, poorly fitted or top-dose-only effect, or another doubt; inactive = no such curve, though single readings can be large; an effect the other way counts as inactive or inconclusive.
SMILES,ALOX12 inh,PLK1 PBD block,JMJD2A Tudor inh,HP1b chromo inh,G9a inh,BAZ2B block
CN(C)CCNc1nc2sc3c(c2c(=O)n1CCc1ccccc1)CCCCC3,?,i,50µM,i,40µM,45µM
CC(=O)c1c(C)[nH]c(C(=O)Cn2c(=O)c3c(ncn3CC(C)C)n(Cc3ccccc3)c2=O)c1C,i,nt,nt,nt,nt,nt
Cc1cc(C(=O)Nc2nc3c(s2)CCCC3)no1,i,i,i,i,i[12.7 µM],i
Cc1cc(C)c(NC(=O)c2cc(S(=O)(=O)N3CCOCC3)ccc2F)c(C)c1,i,11µM,?,i,i,i
CCCC(=O)Nc1c(C)n[nH]c1C,i,26.7µM,?,i,i,i
O=C1CC(c2ccc(O)c(O)c2)Oc2c1ccc(O)c2O (configuration not stated),35µM,i,8.9µM,?,i,10µM
COc1ccccc1Nc1nc(C)c(C(=O)Nc2ccccc2)s1,i,i,i,i,50.1µM,i
O=C1CC(c2ccc(O)cc2)Oc2cc(O)cc(O)c21 (configuration not stated),?,i,i,i,i,i
CC(=O)c1c(Cl)nc2cccc3c2c1-c1ccccc1C3=O,i,i,i,i,28µM,i
COc1ccc(OC)c(/C=N/n2c(-c3n[nH]c4c3CCC4)n[nH]c2=S)c1,?,i,6.3µM,i,nt,i
O=C(Nc1cccc(C(=O)O)c1)Nc1ccccc1Cl,i,i,i,i,i,i
CC(=O)Nc1ccc(N=Cc2c(O)ccc3ccccc23)cc1,i,i,i,i,1.8µM,i
CC1(C)C(=O)OC(c2c3ccccc3cc3ccccc23)C(C)(C)C1=O (configuration not stated),i,i,i,i,i,i
COC(=O)COc1nc(CC(C)C)c2c(c1C#N)CCCC2,i,nt,nt,nt,nt,nt
COc1ccc(C(=O)N2CCCC(c3ccccc3)C2)cc1 (configuration not stated),i,?,i[11.4 µM],i,i,i
CC(C)(C)c1ccc(OC(=O)c2ccccc2)cc1,i,i,i,i,i,i
O=C1c2ccccc2C(=O)C1(CO)c1ccccc1,i,i,i,i,44.7µM,i
COc1cc(/C=C2/C(=O)N(c3ccc(C)c(C)c3)N=C2C)cc([N+](=O)[O-])c1O,?,i,45µM,?,i[0.501 µM],40µM
COc1cccc(OC)c1OCC(O)CN1CCN(c2ccccc2)CC1 (configuration not stated),i,i,i,i,?,i
COc1ccc(C(=O)Nn2cnc3ccccc3c2=O)c(OC)c1,i,i,i,i,i,i
O=C(NCc1ccccc1Cl)c1cc(=O)[nH]c2ccccc12,?,i,i,i,?,i
Cc1ccccc1OCC(=O)Nc1ccc(NC(=O)c2ccco2)cc1,i,21µM,i,i,i,i
O=C(Nc1ccccc1)Nc1ccc(Cl)nc1Cl,3.2µM,i,i,i,nt,nt
C=CCNC(=O)C(=O)NCC(c1ccc2c(c1)OCO2)N1CCOCC1 (configuration not stated),i,i,i,i,i,i
CCOC(=O)C1=CNS(=O)(=O)NC1c1ccc2ccccc2c1 (configuration not stated),32µM,i,i,i,nt,nt
SMILES,ALOX12 inh,PLK1 PBD block,JMJD2A Tudor inh,HP1b chromo inh,G9a inh,BAZ2B block
CCNc1oc(COc2cccc(C)c2)nc1C#N,i,i,i,i,i,i
COc1ccc(NC(=O)c2nc3ccccc3nc2N2CCN(C)CC2)cc1Cl,i,nt,nt,nt,nt,nt
O=[N+]([O-])c1ccc(NCCNc2ccc(Cl)nn2)cc1,i,i,i,i,i,i
O=C(Nc1ccc2ncccc2c1)c1ccccc1Cl,45µM,i,i,i,10µM,i
CCc1ccc(-n2c(CSc3nnnn3-c3ccccc3)nc3ccccc3c2=O)cc1,i,6µM,i[11.4 µM],i,?,i
COc1cc(/C=N/n2c(C3CCCCC3)n[nH]c2=S)cc(Br)c1O,?,i,12.6µM,i,25.1µM,i
Cc1cccc2nc(-c3ccco3)c(Nc3ccc4c(c3)OCO4)n12,?,i,45µM,?,35µM,20µM
NC(=O)C1CCN([C@H]2[C@@H]3OC[C@@H](O3)[C@@H](N)[C@@H]2O)CC1,i,nt,nt,nt,nt,nt
COc1cccc(C(=O)Nc2c(C(=O)NC(C)(C)C)oc3ccccc23)c1,i,nt,i,i,i,i
Fc1ccccc1-c1n[nH]c(=S)n1CC1CCCO1 (configuration not stated),i,i,i,i,i[12.7 µM],i
COc1ccc(OCc2cc(C(=O)NCCN3CCCc4ccccc43)no2)c(Cl)c1,16µM,i,?,?,?,?
O=C(OC1CCCCC1=O)c1cccc(S(=O)(=O)N2CCOCC2)c1 (configuration not stated),i,i,i,i,i[2.33 µM],i
COC(=O)[C@@]1(Cc2ccc(F)cc2)[C@H]2c3cc(C(=O)N4CCCC4)n(CCc4ccccn4)c3C[C@H]2CN1C(=O)c1ccccc1,i,21.2µM,?,i,?,?
CCCCN1C(=O)C(NC(C)=O)c2cc(Br)ccc21 (configuration not stated),i,i,i,i,2.51µM,i
O=C(O)C(c1c[nH]c2cc(Cl)ccc12)N1CCN(CCOc2ccc(Cl)cc2)CC1 (configuration not stated),35.5µM,nt,nt,nt,nt,nt
COc1cccc(-c2cc(=O)c3cc(NC(=O)c4ccc(Cl)cc4)ccc3[nH]2)c1,?,i,i,i,50.1µM,i
FC(F)(F)c1ccccc1/C=N/N=C(c1ccccc1)c1ccccc1,i,nt,nt,nt,nt,nt
O=C(C[C@H]1NC(=O)c2ccccc2NC1=O)NCCc1ccco1,i,nt,nt,nt,nt,nt
C=CCNC(=O)CC1Nc2c3ccccc3nc(=S)n2C1=O (configuration not stated),18µM,i,i,i,35µM,i
CCOC(=O)c1[nH]c(C)c(CCC(=O)N2CCN(c3cc(Cl)ccc3C)CC2)c1C,i,nt,?,i,i,?
Brc1ccc(C=Nc2ccc(Nc3ccccc3)cc2)s1,nt,i,28µM,?,8.9µM,40µM
CC1=CCC2C(C1)C2(C)C (configuration not stated),79µM,nt,nt,nt,nt,nt
COc1ccc(C(=O)c2c(C)c3ccccc3n2CC(O)CNC(C)C)cc1 (configuration not stated),i,i,i,i,45µM,i
Cc1ccc(CC(=O)NCCc2ccccn2)cc1,i,nt,nt,nt,nt,nt
